Screening results (PubChem BioAssay)
TDP1 cell CPT: qHTS for Inhibitors of human tyrosyl-DNA phosphodiesterase 1 (TDP1): qHTS in cells in presence of CPT; chicken DT40 Tdp1-/-;hTDP1 cells + 20 nM CPT, ATP luminescence, 48 h; Potency, µM (highest dose often 46.2 µM), without a hit: at the highest dose activity change, negative = growth inhibition, usual class: inhibitors; 420,000 compounds, 12% hits; note: potency is the fitted concentration of half-maximal effect; nearly all actives have a fitted effect of over 55% in size
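Chicken DT40 Tdp1-/- cells stably complemented with human TDP1 were seeded at 400 cells/well in medium containing 20 nM camptothecin, exposed to pin-transferred compounds, and grown at 37 °C for at least 48 hr. Viability was read as ATP luminescence.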
IL-1B inflam inh: qHTS for Inhibitors of Inflammasome Signaling: IL-1-beta AlphaLISA Primary Screen; AID 743279, 2014; 360,000 compounds, 4.7% hits; activity change, % at 57.5 µM; THP-1 LPS/ATP IL-1B secretion, AlphaLISA, 16 h; active compounds read low; in the data active = activity change below about -50%; inconclusive = mostly about -30% to -49%
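THP-1 cells pretreated 1 hr with compounds (up to 57.5 uM final), then stimulated with LPS (250 ng/mL final) plus ATP (1.25 mM final); secreted IL-1B measured by AlphaLISA after 16 hr, decreased signal indicating inhibition.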
CtBP-E1A blk: qHTS Assay for Inhibitors of the CtBP/E1A Interaction. AlphaScreen GST-E1A/His-CtBP binding, 1536-well; active compounds read low. activity change, % (no concentration beside the values). 340,000 compounds, 0.49% hits; in the data active = activity change below about -65%; inconclusive = mostly about -30% to -63%
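AlphaScreen with 125 nM GST-E1A and 125 nM His-CtBP (5X stocks) in Tris pH 8.0, 300 mM NaCl, BSA, Tween 20, TCEP. Compounds preincubated 2 h at 37 deg C, then glutathione donor/nickel acceptor beads added for 1 h at 37 deg C in dark.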
TDP1 cell noCPT: qHTS for Inhibitors of human tyrosyl-DNA phosphodiesterase 1 (TDP1): qHTS in cells in absence of CPT; DT40 Tdp1-/- hTDP1 cells, no CPT, ATP luminescence, 48 h; Potency, µM (titrated, usually from 46.2 µM), for inactives: top-dose activity change, negative = growth inhibition, usual class: inhibitors; 420,000 compounds, 15% hits; AID 686978, 2013; note: potency is the fitted concentration of half-maximal effect; nearly all actives have a fitted effect of over 55% in size
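Compound effects on proliferation are scored in DT40 Tdp1-/-;hTDP1 cells in the absence of CPT. ATP levels (CellTiter-Glo luminescence) are recorded after a ≥48 hr, 37 °C incubation.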
Six1-Eya2 inh: qHTS Assay for Inhibitors of the Six1/Eya2 Interaction | AlphaScreen GST-Six1/His-Eya2 binding, biochemical; active compounds read low | activity change, % (concentration not given with the values) | Homeobox protein SIX1 (Homo sapiens) + Protein phosphatase EYA2 (Homo sapiens), … | 360,000 compounds, 0.56% hits; in the data active = activity change below about -65%; inconclusive = mostly about -30% to -63%
Target sequence (O00167 whole entry, looked up): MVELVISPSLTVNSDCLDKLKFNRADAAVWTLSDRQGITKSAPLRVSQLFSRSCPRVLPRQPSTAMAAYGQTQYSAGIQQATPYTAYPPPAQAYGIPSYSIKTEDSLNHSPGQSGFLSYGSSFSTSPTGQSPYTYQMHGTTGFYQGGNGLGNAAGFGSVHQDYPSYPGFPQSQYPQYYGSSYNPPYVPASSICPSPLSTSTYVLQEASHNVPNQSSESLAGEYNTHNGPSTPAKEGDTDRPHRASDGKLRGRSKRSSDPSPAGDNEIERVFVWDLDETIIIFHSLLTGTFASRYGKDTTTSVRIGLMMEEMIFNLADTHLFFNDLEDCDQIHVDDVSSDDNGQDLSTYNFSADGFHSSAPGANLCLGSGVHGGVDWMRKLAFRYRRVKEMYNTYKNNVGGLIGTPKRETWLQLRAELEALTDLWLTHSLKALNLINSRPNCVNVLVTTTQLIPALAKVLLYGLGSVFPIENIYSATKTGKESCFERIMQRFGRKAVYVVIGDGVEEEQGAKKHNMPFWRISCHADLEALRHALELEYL
Target sequence (Q15475 whole entry, looked up): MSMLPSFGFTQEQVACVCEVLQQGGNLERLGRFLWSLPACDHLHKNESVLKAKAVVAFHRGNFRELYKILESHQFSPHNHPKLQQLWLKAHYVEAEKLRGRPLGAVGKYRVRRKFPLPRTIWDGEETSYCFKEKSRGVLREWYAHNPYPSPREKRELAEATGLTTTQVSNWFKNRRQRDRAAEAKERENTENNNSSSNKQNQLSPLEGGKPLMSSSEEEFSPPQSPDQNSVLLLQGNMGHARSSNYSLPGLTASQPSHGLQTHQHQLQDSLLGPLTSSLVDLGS
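Homogeneous AlphaScreen proximity assay pairing GST-Six1 with His-tagged Eya2 (added as 5X mix: 250 nM and 500 nM) in 50 mM Tris pH 8.0, 300 mM NaCl, 1 mM TCEP. Glutathione donor and nickel acceptor beads; 1 h, 37 °C, dark.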
TDP1 inh: qHTS Assay for Inhibitors of Tyrosyl-DNA Phosphodiesterase (TDP1) | recombinant TDP1, AlphaScreen DNA substrate cleavage | 350,000 compounds, 0.28% hits | Tyrosyl-DNA phosphodiesterase 1 (Homo sapiens), Q9NUW8 | Potency, µM (doses to about 130 µM), for inactives: top-dose activity change, negative = inhibition, most hits filed as inhibitors | AID 485290, 2010; note: potency is the fitted concentration of half-maximal effect; nearly all actives have a fitted effect of over 40% in size
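AlphaScreen read-out: signal falls as enzyme removes the 3' tyrosine-FITC from a 5'-biotinylated DNA oligo (15 nM, 5 min, RT). Enzyme was E. coli-made recombinant Tdp1 at 1 nM, exposed to compound for 15 min beforehand; beads 10 ug/ml, 10 min.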
An asterisk follows results filed as active. Hits are enriched below; roughly 18% of the tested compounds scored in any of these assays. Unless noted, calls come from the whole dose curve; as a rule, active = well fitted curve in the direction sought with a large enough effect; inconclusive = small, poorly fitted or top-dose-only effect, or another doubt; inactive = no such curve, though single readings can be large; an effect the other way counts as inactive or inconclusive. % is set by controls: 0 for no effect and ±100 for the full control effect.

How did CC(=O)Nc1nc(NC(=O)/C=C/c2ccccc2)n(-c2ccccc2)n1 do in these assays?
TDP1 cell CPT: 12µM*; IL-1B inflam inh: 37; CtBP-E1A blk: -24; TDP1 cell noCPT: 8.2µM*; Six1-Eya2 inh: -23; TDP1 inh: 8%

Results for O=C(O)CC1(O)C(=O)N(Cc2ccccc2)c2ccccc21 (centres undefined) ?
TDP1 cell CPT: 8%; IL-1B inflam inh: 14; CtBP-E1A blk: 0; TDP1 cell noCPT: 5%; Six1-Eya2 inh: 9; TDP1 inh: -8%

How did Cc1ccc(NC(=S)NC2CCCCC2)cc1S(=O)(=O)N(C)C do in these assays?
TDP1 cell CPT: inconclusive; IL-1B inflam inh: 0; CtBP-E1A blk: -4; TDP1 cell noCPT: inconclusive; Six1-Eya2 inh: -1; TDP1 inh: 5%

How did Cc1ccc(C)c(CNC(=O)c2cnc3sc(N4CCCC4)nn3c2=O)c1 do in these assays?
TDP1 cell CPT: 16µM*; TDP1 cell noCPT: 18µM*; TDP1 inh: 4%

What do the screens show for `O=C(NC(=S)N1CCN(c2ccc([N+](=O)[O-])cc2)CC1)c1ccccc1`?
TDP1 cell CPT: inconclusive; IL-1B inflam inh: 8; CtBP-E1A blk: 5; TDP1 cell noCPT: 3.3µM*; Six1-Eya2 inh: 6; TDP1 inh: -2%

What do the screens show for `N#C/C(=C(/O)c1ccc([N+](=O)[O-])s1)c1nc2ccccc2[nH]1`?
TDP1 cell CPT: -87%; IL-1B inflam inh: -17; CtBP-E1A blk: 2; TDP1 cell noCPT: 1µM*; Six1-Eya2 inh: 6; TDP1 inh: 5%

How did O=S(=O)(c1ccc(F)cc1)N1CCN(CCc2ccccc2)CC1 do in these assays?
TDP1 cell CPT: -4%; IL-1B inflam inh: -16; CtBP-E1A blk: 1; TDP1 cell noCPT: -25%; Six1-Eya2 inh: 1; TDP1 inh: 2%

What do the screens show for `O=C(CSc1nnnn1-c1ccccc1)Nc1ccc(Cl)cc1`?
TDP1 cell CPT: -7%; IL-1B inflam inh: -17; CtBP-E1A blk: 7; TDP1 cell noCPT: -23%; Six1-Eya2 inh: 4; TDP1 inh: 4%

How did CCc1nc(SCC(=O)N2CCN(c3ccccc3)CC2)c2oc3ccccc3c2n1 do in these assays?
TDP1 cell CPT: 26µM*; IL-1B inflam inh: -67*; CtBP-E1A blk: -5; TDP1 cell noCPT: 21µM*; Six1-Eya2 inh: -1; TDP1 inh: 2%

How did COc1ccccc1Cc1c(-c2ccc(Cl)cc2)nc2c(C)cc(Br)cn12 do in these assays?
TDP1 cell CPT: 6.5µM*; IL-1B inflam inh: 0; CtBP-E1A blk: 2; TDP1 cell noCPT: 7.3µM*; Six1-Eya2 inh: 1

Results for Cc1ccc(OCCCC(=O)NNC(=O)c2ccncc2)cc1 ?
TDP1 cell CPT: 4%; IL-1B inflam inh: 11; CtBP-E1A blk: 10; TDP1 cell noCPT: 3%; Six1-Eya2 inh: 0

How did CCOc1ccc(NC(=O)c2ccc3c(SCC(=O)O)c4c(nc3c2)CCC4)cc1 do in these assays?
TDP1 cell CPT: 15%; TDP1 cell noCPT: 11%; TDP1 inh: -1%

What do the screens show for `O=C(NCC1CCCO1)c1cc(C(=O)c2ccc(Cl)cc2Cl)c[nH]1` (centres undefined)?
TDP1 cell CPT: inconclusive; IL-1B inflam inh: -11; TDP1 cell noCPT: inconclusive; Six1-Eya2 inh: -14; TDP1 inh: 8%

How did CCn1c(CNC(=O)COc2ccc(C(C)C)cc2)nnc1SCC(=O)Nc1ccccc1 do in these assays?
TDP1 cell CPT: -7%; IL-1B inflam inh: -5; CtBP-E1A blk: -10; TDP1 cell noCPT: inconclusive; Six1-Eya2 inh: 3; TDP1 inh: 1%

What do the screens show for `COc1ccccc1N1CCN(S(=O)(=O)c2ccc3c(c2)NC(=O)C(C)C(=O)N3)CC1` (centres undefined)?
TDP1 cell CPT: inconclusive; IL-1B inflam inh: 29; CtBP-E1A blk: 24; TDP1 cell noCPT: inconclusive; Six1-Eya2 inh: 15

How did COc1cccc(NC(=O)c2ccc(CN3CCN(c4ccccc4)CC3)cc2)c1 do in these assays?
TDP1 cell CPT: inconclusive; IL-1B inflam inh: -2; CtBP-E1A blk: -20; TDP1 cell noCPT: 18µM*; Six1-Eya2 inh: -20; TDP1 inh: 9%

How did COc1cc(/C=C/C(C)=O)cc(OC)c1OC do in these assays?
TDP1 cell CPT: -30%; IL-1B inflam inh: inconclusive; CtBP-E1A blk: 7; TDP1 cell noCPT: inconclusive; Six1-Eya2 inh: -1; TDP1 inh: -5%

How did COc1ccc(-c2ccc3ccccc3n2)cc1 do in these assays?
TDP1 cell CPT: 9%; IL-1B inflam inh: 93; CtBP-E1A blk: 17; TDP1 cell noCPT: 3%; Six1-Eya2 inh: 23; TDP1 inh: -5%

Results for CCOc1ccc(C2CC(c3ccc(F)cc3)Nc3nc(N)nn32)cc1 (centres undefined) ?
TDP1 cell CPT: -2%; IL-1B inflam inh: -16; CtBP-E1A blk: 4; TDP1 cell noCPT: -2%; Six1-Eya2 inh: 1; TDP1 inh: 5%

How did COc1ccc(C(O)c2nc(-c3ccccc3)cs2)cc1 (centres undefined) do in these assays?
TDP1 cell CPT: 13µM*; IL-1B inflam inh: 7; CtBP-E1A blk: 8; TDP1 cell noCPT: 10µM*; Six1-Eya2 inh: 2

How did COc1ccc(CC2(CO)CCN(CC3=Cc4cc(Cl)ccc4OC3)CC2)cc1 do in these assays?
TDP1 cell CPT: 13µM*; IL-1B inflam inh: -87*; CtBP-E1A blk: -12; TDP1 cell noCPT: 6.5µM*; Six1-Eya2 inh: -15; TDP1 inh: 0%

How did COc1ccc(-c2nc3cc(C)ccn3c2NC(=O)c2c(F)cccc2Cl)cc1 do in these assays?
TDP1 cell CPT: -19%; IL-1B inflam inh: 8; CtBP-E1A blk: -9; TDP1 cell noCPT: -18%; Six1-Eya2 inh: -1

How did CCOC(=O)c1sc(Nc2nc(OC)cc(OC)n2)nc1C do in these assays?
TDP1 cell CPT: inconclusive; IL-1B inflam inh: 53; CtBP-E1A blk: -21; TDP1 cell noCPT: 21µM*; Six1-Eya2 inh: -3

Results for O=C(Nc1ccc(Cl)cn1)c1ccc2c(Cl)c3c(nc2c1)CCC3 ?
TDP1 cell CPT: inconclusive; IL-1B inflam inh: -22; CtBP-E1A blk: 6; TDP1 cell noCPT: inconclusive; Six1-Eya2 inh: 23; TDP1 inh: -1%
